From PubChem BioAssay
Shown are actives, neighbours in structure and some others; about 2.8% of the full set was active somewhere.
Giardia killer: Small Molecules that selectively kill Giardia lamblia: qHTS; Giardia lamblia trophozoite viability; activity change, % at 7.66 µM, hits read low; 340,000 compounds, 0.15% hits; in the data active means activity change below about -80%; inconclusive means between about -30% and that limit;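 further: parasites exposed to compound for two days anaerobically before the ATP read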
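Luminescent ATP signal served as the viability read-out, measured 15-30 min after adding ATP detection reagent to trophozoites that had been incubated with compounds for 48 hrs at 37 deg C anaerobically at 100 cells/well.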
D3 antag: qHTS of D3 Dopamine Receptor Antagonist: qHTS; D(3) dopamine receptor (Homo sapiens), P35462; AID 652054, 2013; 360,000 compounds, 2.5% hits; max response, negative = inhibition, %; D3R cells, DiscoveRx beta-arrestin luminescence, antagonist mode; hits give low values; in the data active means max response below about -50%; inconclusive means no clear call, values can overlap the other calls
Target sequence (P35462 whole entry, looked up): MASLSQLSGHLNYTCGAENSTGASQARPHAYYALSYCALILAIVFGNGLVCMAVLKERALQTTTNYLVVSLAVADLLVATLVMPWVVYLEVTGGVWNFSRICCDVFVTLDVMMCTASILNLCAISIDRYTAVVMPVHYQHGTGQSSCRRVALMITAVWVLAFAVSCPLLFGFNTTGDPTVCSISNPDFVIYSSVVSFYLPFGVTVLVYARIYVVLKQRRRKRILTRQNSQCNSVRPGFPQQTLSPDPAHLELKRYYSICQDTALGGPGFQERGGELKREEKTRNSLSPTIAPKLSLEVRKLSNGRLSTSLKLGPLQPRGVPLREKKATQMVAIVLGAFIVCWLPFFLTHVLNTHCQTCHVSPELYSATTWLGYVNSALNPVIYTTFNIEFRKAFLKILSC
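Cells expressing the human receptor were seeded at 1500 cells/well, incubated overnight at 37 degrees C in 5% CO2, then exposed to library compounds with dopamine controls for 90 minutes at 37 degrees C before luminescent detection.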
B2AR arrestin: qHTS assay of beta-arrestin-biased ligands of beta2-adrenergic receptor. Beta-2 adrenergic receptor (Homo sapiens), P07550. AID 492947, 2010. Potency, µM (highest dose often 46.1 µM), most hits filed as activators. 330,000 compounds, 0.02% hits. beta-arrestin recruitment to beta2AR, cell-based reporter; active means well fitted activation curve with a large enough effect; inconclusive means small, poorly fitted or top-dose-only effect; further: nearly all actives have a fitted effect of over 65% in size
D3 ag: qHTS of D3 Dopamine Receptor Agonist: qHTS | D(3) dopamine receptor (Homo sapiens), P35462 | D3R DiscoveRx beta-arrestin cells, luminescence, 90 min | max activation, % | 410,000 compounds, 0.58% hits | AID 652048, 2013; in the data active means max activation above about 30%
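Cells at 1500/well, incubated overnight, then treated with pinned compounds (dopamine as control) for 90 min at 37 degrees C. DiscoveRx reagent added for 30 - 60 minutes at room temperature; luminescence read.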
Numbers stand for hits; 0 = inactive; ? = inconclusive; - = no result given; ! = a repeat was not active.

SMILES	Giardia killer	D3 antag	B2AR arrestin	D3 ag
COc1ccc(NC(=O)Cn2c(=O)n(CCc3ccccc3)c(=O)c3c4c(sc32)CCCC4)cc1	-	-	-	0
CC(=O)Nc1cccc(C(=O)OCC(=O)NC(=O)C2CCCCC2)c1	0	-	-	-
O=C(CCCn1c(=O)c2ccccc2n(CC(=O)Nc2cccc(C(F)(F)F)c2)c1=O)NCc1ccc2c(c1)OCO2	-	-	-	0
CC1(C)C2CCC(CN=C(N)CSS(=O)(=O)O)C1C2 (stereo not drawn)	-	-99	-	0
Nc1ccc2c(c1)C(=O)N(c1ccc3ccccc3c1)C2=O	0	-	-	-
O=C(O)c1ccccc1Sc1ccccc1S(=O)(=O)NC1CCCCC1	0	0	0	31.7
O=C1c2cccc3c([N+](=O)[O-])ccc(c23)C(=O)N1c1ccccn1	0	-100	?	0
CCN(c1ccc(C)cc1C)S(=O)(=O)c1nnc(NC(=O)c2ccc(F)cc2)s1	-	-	-	0
O=C(c1ccc(CSc2nc3ccncc3n2Cc2cccc(F)c2)cc1)N1CCCCCC1	-	-	-	0
CCC(c1nnnn1C(C)(C)C)N1CCN(c2cc(Cl)ccc2C)CC1 (stereo not drawn)	0	-55.9	0	0
CCN1CCN(CC(=O)Nc2c(C(=O)OC)[nH]c3cccc(Cl)c23)CC1	-	-	0	-
O=C(c1ccccc1)c1coc2c1C(=O)c1ccccc1C2=O	0	0	0	0
COc1ccc2oc(C(=O)OCC(=O)N3CCCC3=O)c(C)c2c1	0	0	0	0
CCOc1ccc(/C=N/NC(=O)c2ccccc2C)cc1CN1CC2CC(C1)c1cccc(=O)n1C2 (stereo not drawn)	0	0	0	0
CC(=NNC1=NCCN1)c1cn(C2=NCCN2)nc1C	-	-50	-	0
c1ccc(CN2CCN(CCN3CCn4c3nc3ccccc34)CC2)cc1	0	-71.8	0	0
CC(=O)N1CCc2c(sc(NC(=O)c3ccc([N+](=O)[O-])o3)c2C#N)C1	-88	-59	0	0
O=C(O)c1ccc(N=Nc2c(O)ccc3ncccc23)cc1	0	-75.3	0	0
C/C(=N\NC(=O)c1ccccc1NC(=O)c1ccc(Cl)cc1)c1ccncc1	-96.4	0	0	0
CCCN1CCC(=O)N(C(CSc2ccc(C)cc2)CC(C)C)CC1 (stereo not drawn)	0	-	-	-
O=C(NCCc1nc2ccccc2n1Cc1ccccc1F)c1ccc(F)cc1	0	-	-	0
O=C(Nc1cc(-c2nc3cc(Cl)ccc3o2)ccc1Cl)c1cccc2ccccc12	-	-	-	0
COC(=O)c1ccc(CN2CCCC(CO)(Cc3ccccc3F)C2)cc1 (stereo not drawn)	0	-88	0	0
COc1ccc(N2CC(O)(c3ccc(OC(F)F)cc3)[N+]3=C2CCCC3)cc1 (stereo not drawn)	0	-50	0	0
O=C(O)c1ccc(NC(=O)c2cn(-c3ccccc3)nc2-c2cccc(Cl)c2)cc1	0	0	0	36.1
SMILES	Giardia killer	D3 antag	B2AR arrestin	D3 ag
COC(=O)c1ccc(NC(=O)c2nn(C)c3c2COc2ccccc2-3)cc1	-	-	-	0
Nc1nc(N)c(N=Nc2ccc(S(N)(=O)=O)cc2)c(=O)[nH]1	0	-55	0	0
CCN1CCCC1CNC(=O)c1cc([N+](=O)[O-])c(N(C)C)cc1OC (stereo not drawn)	0	-103	0	0
O=C(Nc1ccc(O)c2c(=O)cc(-c3ccccc3Cl)oc12)c1cc(Cl)cc(Cl)c1	0	-	-	-
Cn1c(=O)c2cc(NC(=O)CC(C)(C)C)ccc2n1-c1ccccc1F	-	0	-	0
COc1ccc(NC(=O)C23CC4CC(C2)CC(c2ccccc2)(C4)C3)c(OC)c1	0	0	0	32
C1CCC(OCCN2CCN(CCOC3CCCCC3)CC2)CC1	0	-63.0	0	0
Cc1nc2ccn(Cc3cccs3)c(=O)c2cc1C(=O)N1CCN(c2ccccc2F)CC1	-	-	-	0
COc1ccc(C2CC(c3ccccc3)Oc3cc(OC)c(OC)c(OC)c32)cc1 (stereo not drawn)	0	-	-	-
COc1ccc(C(=O)OCC(=O)N2CCCC2=O)c(OC)c1	0	-56	0	0
CC(=O)Nc1ccc(S(=O)(=O)N(CCCN2CCOCC2)Cc2cccs2)cc1	0	0	0	0
CC(=O)Nc1ccc2c(c1)nc(CN1CCCC1)n2C	0	-50	0	0
COc1cc(CNc2ccc3[nH]c(=O)[nH]c3c2)cc(Br)c1OCc1ccc(F)cc1	0	0	0	32.9!
CC(C)(C)c1nn(-c2ccccc2)c2nc(Cl)c(C=O)cc12	0	0	0	0
Cc1ccc(NC(=O)Cn2c(O)c(N=NC(=O)c3cc([N+](=O)[O-])ccc3O)c3ccccc32)cc1	-	-	0	-
COc1ccc(-c2ccc(C)cc2)cc1[C@H]1[C@@H]2C=CCC[C@@]2(C)C(=O)N1Cc1ccccc1	0	-55.7	0	0
CSc1ccc(CNCCCSc2ncccn2)cc1	0	?	0	0
CCOc1ccccc1CNC(=O)c1cnc2sc(N3CCCC3)nn2c1=O	-	-	-	0
O=C(NC(c1ccccc1)c1ccsc1)C1CCN(Cc2ccc(Oc3ccccc3)cc2)CC1 (stereo not drawn)	-	-100	-	0
CCOC(=O)c1c(NC(=O)CSc2nnc3c(n2)[nH]c2ccccc23)sc2c1CCN(C)C2	0	-60.2	-	0
CCc1ccc([C@@H]2CC=C(C(=O)O)[C@H](c3ccc(F)cc3)N2S(=O)(=O)c2ccc(C)cc2)cc1	?	-52	0	0
COc1ccccc1NC(=S)NNC(=O)c1ccccc1	0	-72.0	-	0
O=C(NCc1ccc(Cl)cc1)C(=O)c1cn(CC(=O)N2CCOCC2)c2ccccc12	0	0	0	0
CSc1ccc(CN2CCCC(CO)(Cc3ccccc3)C2)cc1 (stereo not drawn)	0	-67	0	0
Cc1ccc(S/C(=N/S(=O)(=O)c2ccc(Cl)cc2)c2ccccc2)cc1	0	-	-	-
SMILES	Giardia killer	D3 antag	B2AR arrestin	D3 ag
CCN1CCN(S(=O)(=O)c2ccc(Cl)c(C(=O)N(CC)CC(=O)Nc3ccc(OC)cc3)c2)CC1	0	-163	0	0
COc1ccc(NS(=O)(=O)c2cccc(C(=O)NCC(c3ccccc3)N(C)C)c2)cc1 (stereo not drawn)	0	?	0	0
O=S(=O)(Nc1cccnc1)c1cccc2ccccc12	0	-	-	-
Cc1cccc(-c2n[nH]c(=S)n2-c2ccccc2)c1[N+](=O)[O-]	0	0	0	0
COc1ccc(C[C@@H]2OC3(C=CC(=O)C=C3)O[C@H]2Cc2ccc(OC)cc2)cc1	0	-118	-	0
CC(C)(C)OC(=O)N1CCC(c2c(C(=O)NCCN3CCOCC3)cnn2-c2ccccc2)CC1	-	-	-	0
O=[N+]([O-])c1cc(Cl)cc(/C=N/n2cnnc2)c1O	0	-56.9	0	0
C=C1CCN([C@@H](CC(C)C)C(=O)NCCC(C)C)S(=O)(=O)c2ccccc21	0	-50	-	0
COc1ccc2sc(-c3ccc(N(C)C)cc3)c(C#Cc3cncn3C)c2c1	0	0	0	83
CCc1cc(OCCCCNCc2ccccc2)ccc1Cl	0	?	0	0
